This note sets out measurements from PubChem BioAssay.

Unmarked numbers belong to inactive results. How the calls were made is not given here.

Sequence of Pantothenate synthetase (Mycobacterium tuberculosis (strain ATCC 25618 / H37Rv)) (P9WIL5 whole entry, looked up): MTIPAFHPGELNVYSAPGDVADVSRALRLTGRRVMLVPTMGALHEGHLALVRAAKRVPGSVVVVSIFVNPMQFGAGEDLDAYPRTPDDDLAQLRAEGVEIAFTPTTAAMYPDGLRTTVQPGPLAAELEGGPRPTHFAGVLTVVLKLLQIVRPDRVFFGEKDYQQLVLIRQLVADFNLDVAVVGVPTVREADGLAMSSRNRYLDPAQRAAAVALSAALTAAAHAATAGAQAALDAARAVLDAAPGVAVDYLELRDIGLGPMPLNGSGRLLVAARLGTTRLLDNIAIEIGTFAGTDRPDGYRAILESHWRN

The assay addresses Pantothenate synthetase (Mycobacterium tuberculosis (strain ATCC 25618 / H37Rv)) (UniProt P9WIL5). Kind of assay: Coupled enzyme confirmation of inhibitors against recombinant Mtb PanC (AID 375).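 Further: 0% = full reaction with vehicle and 100% = no enzyme background.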 Conditions: coupled enzyme assay; at 10 µM, active compounds read high.
In general, inhibition refers to the share of the control response that was lost under treatment. Consider `Cc1cccc(NC(=O)c2cc3n(n2)C(C(F)(F)F)CC(c2ccc4c(c2)OCO4)N3)c1` (stereo not given), for which the inhibition was 4%. Regarding `CCc1ccc(N2CC(C(=O)OCC(=O)NC3CCS(=O)(=O)C3)CC2=O)cc1` (stereo not given), the inhibition was 0%. Then `Cn1c(=O)c2c(nc(NCCCO)n2Cc2cccc(Br)c2)n(C)c1=O`, with 3%.

In the case of `COc1ccccc1-c1coc2c(CN3CCN(CCO)CC3)c(O)ccc2c1=O`, the inhibition is 0%.

As to `O=C(CSc1ccc2nnc(-c3ccccc3)n2n1)N1CCN(c2ccccc2)CC1`, the inhibition is 1%. Regarding `O=C1c2ccccc2NC(c2cccc(F)c2)N1Cc1ccco1` (stereo not given), the inhibition is 0%. Then `O=C(c1ccco1)c1nnn(Cc2ccccc2)c1-c1ccccc1`, with 1%; and `CC(C)=CCCC(C)NC(=O)NC1CCCCC1` (stereo not given), with 0%; and `Cc1cc(C)nc(NC2=NCC(=O)N2c2ccc(Cl)cc2)n1`, with 0%. With `Cc1ccc(-c2cc(C(=O)N3CCCC3)no2)cc1`, the inhibition is 0%. Then `COc1cc(Cl)c(C)cc1NC(=O)COC(=O)c1cnc(C)cn1`, with 0%; and `CC(C)NC(=O)c1ccccc1NC(=O)CCS(=O)(=O)Cc1ccccc1`, with 2%.

In the case of `CC1(C)CC(=O)C(C=NCCO)=C(O)C1`, the inhibition was 0%. The value for `CCN(CC)CCN1C(=O)C(O)=C(C(=O)c2cccs2)C1c1ccc(C)o1` (stereo not given) was 0%. Then `CC(C)(C)C(=O)CNS(=O)(=O)c1ccc(S(=O)(=O)NC2CCCC2)cc1`, with 0%; and `CCOc1ccccc1N1CCN(S(=O)(=O)c2cccc3nsnc23)CC1`, with 0%; and `COCCN1C(=O)c2oc3c(C)cc(C)cc3c(=O)c2C1c1cccc(O)c1` (stereo not given), with 5%. The value for `CCCCNS(=O)(=O)c1ccc(OC)c2ncccc12` was 3%; that for `O=C(O)COc1ccc(S(=O)(=O)NCCc2ccccc2)cc1` was 6%. On to `O=C1NC(=O)C2(CCC(C(=O)O)C2)N1` (stereo not given), for which the inhibition is 11%. The value for `O=C1c2ccccc2C(=O)N1C/C=C/c1ccccc1` was 2%. Then `COc1ccc(-c2cc(C(=O)NCc3ccc(Cl)cc3)no2)cc1OC`, with 0%; and `COc1cc2c(cc1OC)-c1nnc(C)n1C1(CCCC1)C2`, with 0%; and `CCOc1ccc2nc(SCC#N)c(C#N)cc2c1`, with 0%. Then `O=C1[C@@H]2C(c3ccccc3Cl)=NO[C@@H]2C(=O)N1Cc1ccccc1`, with 0%; and `c1ccc2c(c1)Cn1c-2nc2ccccc21`, with 0%; and `Fc1ccc(C2C3=C(Nc4ncnn42)c2ccccc2OC3c2ccncc2)cc1` (stereo not given), with 0%. `CC(=O)N(C(C)=O)c1cccc2c(N(C(C)=O)C(C)=O)cccc12`: the inhibition is 1%.

Regarding `O=C(NCC(=O)N1CCC(N2CCCCC2)CC1)C1CCCCC1`, the inhibition was 3%. Then `COc1cc(OC)cc(-c2nc3nc(C)c(CCC(=O)O)c(C)n3n2)c1`, with 0%. Then `N#CC1=C(N)N(c2ccc(Oc3ccccc3)cc2)C(=O)C1`, with 2%; and `Cc1cc(OCC(=O)Nc2ccc3oc(-c4ccncc4)nc3c2)ccc1Cl`, with 0%. The value for `COc1cccc(NC(=O)CSc2nnc(-c3cccs3)n2C)c1` was 0%.

For `Cc1ccc(CN2C(=O)CCC2C(=O)NCCCN2CCCC(C)C2)cc1` (stereo not given), the inhibition is 1%. As to `COC(C)(C)c1cc(C(C)(C)C)nc(N)n1`, the inhibition was 0%. Consider `O=C1NC2=C(C(=O)CCC2)C(c2ccc3ncccc3c2)N1` (stereo not given), for which the inhibition is 0%. For `C=CCSc1nc(N)c(C(=O)Nc2ccccc2C)cc1C(N)=O`, the inhibition was 0%. In the case of `CCn1c(SCC(=O)Nc2ccc(Cl)cc2)nnc1C1CC1`, the inhibition is 0%. Then `CCC1CCCCN1c1nc(-c2ccncc2)nc2ccccc12` (stereo not given), with 1%; and `O=C(CSc1ccc(-c2ccccc2)nn1)N1CCOCC1`, with 0%.
